This is an account of results in PubChem BioAssay (NCI).

About 83,000 compounds went through this panel and 20% of them were active in at least one assay; those are over-represented in the sample as a whole.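 Single-concentration screen, 48 h exposure, 96-well plates. Endpoint: percent growth. Below 10 = active.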 Active and inactive are the calls of the source.

In the assay the test system is HL-60(TB) leukemia. The assay is described as follows: NCI-60 one-dose screen, 48 h (100 = growth as untreated, 0 = no growth, -100 = all killed). As to conditions: 10 µM unless noted.
As for `CC(C)(C)c1cc(Cl)c(O)c(CNCCO)c1`, the growth is 117% (inactive).
In the case of `NC(=O)c1c(NC(=O)c2cccc(C(F)(F)F)c2)sc2c1CCC(=O)C2`, the growth was -11.6% (active).
As for `Cc1cccc(C)c1NCc1nnc(-c2ccco2)o1`, the growth is 97.5% (inactive).
Under `O=S(=O)(NCCO)c1ccc(OCCOc2ccc(S(=O)(=O)NCCO)cc2)cc1` stands 68.4% (inactive); under `O=C(Nn1c2c(sc1=NC1CC1)C(=O)c1ccccc1C2=O)c1cc2ccc1CCc1ccc(cc1)CC2`, 2.39% (active); under `Nc1n[nH]c2cccc(C#Cc3cccc(C(=O)Nc4ccc(Cl)c(C(F)(F)F)c4)c3)c12`, 21% (inactive).
Consider `NS(=O)(=O)c1cc(Br)c2c(c1)S(=O)(=O)NCN2`, for which the growth is 71.2% (inactive).
Turning to `O=c1oc2c(C(F)(F)F)cccc2cc1-c1csc(Nc2ccc(OCCF)cc2)n1`, the growth is -1.08% (active).
On to `CN(C)C1CN(C(=O)c2cc(-c3ccc4ncnc(N5CCc6cc(F)c(Cl)cc65)c4c3)cnc2N)C1`, for which the growth was -1.16% (active).
Turning to `C=CC(=O)OCCCCCCCC`, the growth is 88.6% (inactive).
Regarding `COc1ccc(Cl)cc1Nc1nc(C(F)(F)F)ccc1C(=O)N/N=C/c1ccccc1Cl`, the growth is -11.3% (active).
For `COc1ccc(/C=C\c2cc(OC)c(OC)c(OC)c2)cc1OC(=O)c1cccc(Cn2cc(CCOC(=O)[C@H](N)Cc3cn(C)c4ccccc34)nn2)c1`, the growth was -42.7% (active).
`COc1ccc(-c2nc(SCC(C)C)nc(Nc3ccccc3)c2C#N)cc1`: the growth was 88.6% (inactive).
Take `CC(=O)Nc1c(Cl)cc2c(c1Cl)Cc1ccccc1-2`: the growth was 99.7% (inactive).
For `c1ccc(CCn2cccc2)nc1`, the growth is 1.63% (active).
As to `Cc1ccc(/C=C(\C#N)c2cc3ccccc3[nH]2)cc1`, the growth was 22.8% (inactive).
Regarding `COc1ccc2nc3c(n2c1)C(=O)C(=O)c1ccccc1-3`, the growth was -48.9% (active).
With `CC(C)(C)c1ccc(C(O)CCCN2CCC(C(O)(c3ccccc3)c3ccccc3)CC2)cc1` (stereo unspecified), the growth was -51.9% (active).
As for `COc1cc([C@@H](CCO)C[C@H](C)c2ccc3ccccc3c2)cc(OC)c1OC`, the growth was 6.14% (active).
In the case of `O=C(CN(C1CCCCC1)C1CCCCC1)Nc1ccc(S(=O)(=O)c2ccc(NC(=O)CN(C3CCCCC3)C3CCCCC3)cc2)cc1`, the growth is -39.3% (active).
`CC(Sc1nc2sc3c(c2c(=O)n1-c1ccc(Cl)cc1)CCCC3)C(=O)Nc1nc(-c2ccc(Br)cc2)cs1` (stereo unspecified): the growth is 98.6% (inactive).
`COc1cc(-c2nc(NC(C)=O)sc2-c2ccnc(NCCNS(=O)(=O)c3ccccc3)n2)ccc1Cl`: the growth is -22.3% (active).
The figure for `CC(O)CCNC(c1ccccc1)C(O)c1ccccc1` (stereo unspecified) is 102% (inactive); for `O=C1C(Cl)=C(Cl)C(=O)c2c1nc1n2CCCC1` it is 74.8% (inactive); for `CC(C)(C)CC(C)(C)Nc1c(-c2c(O)c3ccccc3oc2=O)nc2c(Cl)cc(C(F)(F)F)cn12` it is 90.9% (inactive).
On to `CCC(C)C(N)C(=O)NC(CC(N)=O)C(=O)NC(CC(C)C)C(=O)NC(CCCCN)C(=O)NC(C)C(=O)NC(CC(C)C)C(=O)NC(C)C(=O)NC(C)C(=O)NC(CC(C)C)C(=O)NC(C)C(=O)NC(CCCCN)C(=O)NC(CCCCN)C(=O)NC(C(=O)NC(CC(C)C)C(N)=O)C(C)CC` (stereo unspecified), for which the growth was 56.1% (inactive).
For the compound `COc1ccc(-n2nc(C)c3c(Nc4ccc(NC(=O)Nc5cccc(C(F)(F)F)c5)cc4)ncnc32)cc1`, the growth was -1.99% (active).
In the case of `Cc1cc(C)cc(OCC(=O)O)c1`, the growth was 86% (inactive).
On to `O=[N+]([O-])c1cc2c(cc1Br)-c1ccccc1C2`, for which the growth is 104% (inactive).
The figure for `C=CCOC(=O)C1=C(C)NC(=O)NC1c1c(Cl)n(C)c2ccccc12` (stereo unspecified) is 109% (inactive); for `COc1cc2cc(Oc3ccc(NC(=O)Nc4ccc(Cl)c(C(F)(F)F)c4)cc3)c(C)nc2cc1OCCN1CCOCC1` it is 11% (inactive).
In the case of `CCCCCCCCCCSc1ncnc2nc[nH]c12`, the growth is 73.9% (inactive).
Under `CC1=C([Se]CC(OC(=O)[C@@H](CSSC(C)(C)C)NC(=O)C(C)(C)C)C(=O)NCCCCCC(=O)OCc2ccccc2)C(=O)c2ccccc2C1=O` (stereo partly specified) stands -24.4% (active); under `O=C(O)C1[S][Sb]([CH](C(=O)O)[CH](C(=O)O)[Sb]2[S]C(C(=O)O)C(C(=O)O)[S]2)[S]C1C(=O)O` (stereo unspecified), 94.3% (inactive).
On to `Nc1n[nH]c2ccc([C@@H]3Nc4cc5[nH]ncc5cc4[C@H]4C5CCC(C5)[C@@H]34)cc12` (stereo partly specified), for which the growth is -8.95% (active).
Consider `O=C(Cn1ccnc1)Nc1ccc(-c2nc3ccccc3s2)cc1`, for which the growth was 77.3% (inactive).
